Experimental data as given in the supplement of paper PMC6555819.

Test system: VDR:RXRa (NR concentration 270 nM, RXRa partner concentration 90 nM)
Test: PBM binding z-score (relative to random genomic background probes); higher = stronger binding; sequences stand for … in GC…GCGATTGACAGCGTAGAATGAAGG
Experimental: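 Protein-binding microarray (Agilent 4x180K custom design, double-stranded 60-nt probes: 5' GC cap, 34-nt variable region, 24-nt constant primer region; full probe sequence given). Purified or IVT nuclear receptor:RXRα heterodimers (3:1 NR:RXRα, mostly 270:90 nM) or homodimers were incubated for 1 h in PBS with 2% milk and no ligand, then detected with Alexa488 antibodies. Fluorescence from o1-orientation probes (~5 replicates averaged) was converted to z-scores against 500 random hg19 background probes. Variable regions are seed direct-repeat (DR0–DR5) sites, all their single-nucleotide variants and half-site ablations.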

Going from AGAATGAGGTTACCATAGATCAGGGAAACGCTTG to TCATATAGGTAATACAGGTGAAATTCGGCATCTA, the PBM binding z-score rises from 0.941 to 1.12.

Compared with CCGACTGGGGCAAGGTGACCATAACGCACAGCCA, TAGCCTATGTCATGGGCCAGTATACCACGCGAAC is higher in PBM binding z-score: -0.586 for the first, -0.365 for the second.

Going from AATACAGGGTCATCGTAGGCCACAGTACGCACAG to CCTTACGGGTCAAGGATATAGCACGGGTGGTACG, the PBM binding z-score falls from 5.63 to 2.65.

Compared with ATCGAAAGGTAGAAGGTGAGTATACCCACCCGAA, CCTACTGGGCCAAGGTCATTGGTCAGTCAAAGCA is higher in PBM binding z-score: -0.0163 for the first, 3.39 for the second.

First: ATCTCTAGGTAAAGATAGTTCAGTGGATGCAAAT
Second: CCTATTAGGTGACCATAAGGGCAACCGAAGCTCG
The PBM binding z-score of the first is lower: 0.451 for the first, 0.646 for the second.

Going from ACTAGTTGGTCAGCGGAGGTCACACACAATTCGG to CGTACAAGGTCAATGCTAGGTCAGTGAAAGCATT, the PBM binding z-score rises from 3.98 to 5.24.

Compared with AGTCAAAGTTCATCTAGGTAACGTTAGATATGCT, CCTCGGAGGACTGAAGGTCAGAGCTGTCCGCTTT is lower in PBM binding z-score: 5.11 for the first, 0.567 for the second.

Going from CGAACTAGGTCAAGGACCGTGAATCTCCGCACGC to CTCGAAAGGTCGGGCTCAGGTGAGTATACCAAAC, the PBM binding z-score rises from 0.799 to 1.5.

Compared with CTCGAAAGGACGGTTGAGGTGAGTATACGGATAA, AGAACGAGGGCAAAGAGTTGATAGCACGGGTGGC is higher in PBM binding z-score: -0.266 for the first, 4.29 for the second.

Compared with CAGCCTAGGTCAGGGCCACTATAGGAGGAACGTT, TAGCCTAGGTCATTCAGGGGCCAGTAAAGAAAGC is higher in PBM binding z-score: 0.305 for the first, 3.21 for the second.

First: CCTGTTAGGTCAATGGTCAGCTAAAGCAGCTCGC
Second: CGTCAATGTTCAAGGTAACGTAACAGAAAGCAGC
The PBM binding z-score of the first is higher: 1.54 for the first, 0.0627 for the second.

Going from TCTCGGAGGACACGACGGTCAGAGCTTTCCAGAG to CCTCGGAGGACAGAAAGTCAGAGCTGTCCGCTTT, the PBM binding z-score falls from -0.164 to -0.616.

First: ACTATTAGTTGAGACGAGGGTAACCGATAGGTTG
Second: CCTACTGGGCCATCAGGTCATTGGTATCAACGTT
The PBM binding z-score of the first is lower: 0.26 for the first, 2.04 for the second.

First: AGAACGAGGGAACGCTGAGTTGATAGCAGAGTAG
Second: TGAAGGAGGTTAAAGATCAGGGAACGTGGCGTCG
The PBM binding z-score of the first is lower: -0.0908 for the first, 1.24 for the second.

Going from AGAACGAGGGCAATGAGTTGATAGCCCGGGTGGC to TCTAGTTGGTCACGGAGGTGACACACGACGGGTA, the PBM binding z-score falls from 4.73 to 1.59.

Going from CCTTTCGGGTCAAGGTTATAGCACGGGTGGTACG to CAGCCTAGGCCAGGGCCAGTATAGGAGGAACGTT, the PBM binding z-score falls from 3.79 to -1.

First: CCTTACGGGTCACTGACAGTTTATAGCATTTGGA
Second: CGTACAAGGTCAGAGAGGTCAGTGAATGCCGAGT
The PBM binding z-score of the first is lower: 4.21 for the first, 7.46 for the second.

First: CAAACTAGGTCACGAAAGGTCGAAGTCGAATGAC
Second: TAGCCTAGGTCATTTAGGGGCCAGTATAGAAAGC
The PBM binding z-score of the first is higher: 5.72 for the first, 3.03 for the second.

First: CCTGCTAGGTCAATGGCCAGCTAAAGCAGCTCGC
Second: TCATATAGGTAAAGCTGAAAGTCGAACGATATGA
The PBM binding z-score of the first is higher: 0.561 for the first, 0.186 for the second.

Compared with CGTCCAAGGTCATAGGAGGACAGTGAAGACAGAT, GCACGGAGGACAAGGTCAGAGCTTTGTCCGTAGA is lower in PBM binding z-score: 5.21 for the first, 1.34 for the second.
